# Screening data from PubChem BioAssay.
# Luciferase inh: inhibitors of firefly (Photinus pyralis) luciferase | P08659 | purified P. pyralis luciferase, luminescence, biochemical | Potency, µM (highest dose often 115 µM), usual class: inhibitors | 76,000 compounds, 2.5% hits; also: nearly all actives have a fitted effect of over 65% in size
#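 Inhibitors were tested against purified firefly luciferase in a biochemical, low-substrate format (both substrates at 10uM) and luminescence measured with a CCD imager.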
# HEK293 tox: HEK 293 cell cytotoxicity; HEK 293 viability, ATP luminescence (CellTiter-Glo), 48-72 h; 94,000 compounds, 6.6% hits; Potency, µM (top dose mostly 115 µM), for inactives: at the top dose activity change, negative = cytotoxicity, usual class: inhibitors; also: nearly all actives have a fitted effect of over 60% in size
#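 Read-out: CellTiter-Glo ATP luminescence. Cells: HEK 293, 250 cells/well. Exposure: 48 or 72 hr, 37 degree Celsius.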
# GPT2 inhibitor: GPT2 alanine aminotransferase inhibition; 100,000 compounds, 0.25% hits; Potency, µM (titrated, usually from 57.7 µM), inactives show top-dose activity change, negative = inhibition, most hits filed as inhibitors; Recombinant GPT2, coupled pyruvate oxidase/HRP Amplex Red fluorescence; Q8TD30; also: nearly all actives have a fitted effect of over 60% in size
#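 GPT2 10ng/uL, a-KG 250uM, L-Ala 2mM, HEPES pH7.5 + 0.0001% Tween; 30 min RT. Then Amplex mix (PO/HRP/ThPP), 30 min RT dark, fluorescence. AOA 50uM used as positive control.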
# NPR1 antag: human Npr1 receptor antagonism; P16066; Potency, µM (titrated, usually from 46.3 µM), without a hit: at the highest dose activity change, negative = inhibition, actives largely listed as inhibitors; HEK293 hNpr1 GloSensor cGMP, ANP-stimulated luminescence; 76,000 compounds, 1.6% hits; calls by dose curve; also: nearly all actives have a fitted effect of over 60% in size
# Target sequence (P16066 whole entry, looked up): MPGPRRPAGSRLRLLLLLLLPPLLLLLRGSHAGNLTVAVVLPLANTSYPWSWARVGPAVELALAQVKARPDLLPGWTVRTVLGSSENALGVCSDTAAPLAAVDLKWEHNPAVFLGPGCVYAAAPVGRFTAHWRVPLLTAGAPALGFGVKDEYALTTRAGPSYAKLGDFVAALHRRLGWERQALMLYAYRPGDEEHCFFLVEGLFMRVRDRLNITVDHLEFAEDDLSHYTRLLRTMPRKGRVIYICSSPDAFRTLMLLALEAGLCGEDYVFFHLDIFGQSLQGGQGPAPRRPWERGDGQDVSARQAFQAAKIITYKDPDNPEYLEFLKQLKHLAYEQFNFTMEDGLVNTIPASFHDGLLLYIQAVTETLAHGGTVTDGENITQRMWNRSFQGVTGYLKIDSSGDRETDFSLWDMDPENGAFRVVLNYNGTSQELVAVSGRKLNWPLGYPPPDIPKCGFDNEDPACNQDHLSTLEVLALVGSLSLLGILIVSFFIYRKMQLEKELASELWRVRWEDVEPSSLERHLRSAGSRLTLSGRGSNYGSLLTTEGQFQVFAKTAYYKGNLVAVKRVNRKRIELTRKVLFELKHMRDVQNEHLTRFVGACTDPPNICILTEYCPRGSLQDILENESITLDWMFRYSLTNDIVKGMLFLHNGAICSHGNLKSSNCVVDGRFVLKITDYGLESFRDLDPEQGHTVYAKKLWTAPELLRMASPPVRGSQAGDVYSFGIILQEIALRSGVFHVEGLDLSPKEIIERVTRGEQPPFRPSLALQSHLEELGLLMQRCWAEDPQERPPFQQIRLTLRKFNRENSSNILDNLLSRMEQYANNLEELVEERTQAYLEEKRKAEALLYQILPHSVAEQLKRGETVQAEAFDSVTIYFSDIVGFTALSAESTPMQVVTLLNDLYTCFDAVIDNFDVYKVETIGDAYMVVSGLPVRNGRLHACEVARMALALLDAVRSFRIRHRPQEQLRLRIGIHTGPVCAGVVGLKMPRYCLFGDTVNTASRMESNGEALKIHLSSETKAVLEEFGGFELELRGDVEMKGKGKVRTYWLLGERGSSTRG
#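 Compound pre-incubated 30 min at room temperature on GloSensor-loaded HEK293 cells stably carrying hNpr1 and the pGS-40F cGMP biosensor. Stimulation uses hNppA at 0.1 nM final; luminescence is taken at baseline and 20 min post-agonist.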
# NIH3T3 tox: cytotoxic compounds in NIH 3T3 cells; NIH 3T3 viability, CellTiter-Glo ATP luminescence, 48-72 h; Potency, µM (titrated, usually from 96.7 µM), for the others: at the highest dose activity change, negative = cytotoxicity, actives largely listed as inhibitors; 94,000 compounds, 4.3% hits; AID 1345082; also: nearly all actives have a fitted effect of over 55% in size
#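 ATP-dependent luminescence (CellTiter-Glo) served as the viability signal for NIH 3T3 cells treated with compound for 48 or 72 hr at 37 °C.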
# Numbers without * were called inactive; i = inactive; ? = inconclusive; . = no result shown; ! = not confirmed by another sample; [ ] = remark or other dose. Hits are enriched below; roughly 10% of the tested compounds scored in any of these assays. Unless noted, calls follow the shape of the dose curve; as a rule, active = well fitted curve in the direction sought with a large enough effect; inconclusive = small, poorly fitted or top-dose-only effect, or another doubt; inactive = no such curve, though single readings can be large; an effect the other way counts as inactive or inconclusive. % is scaled to controls: 0 for no effect and ±100 for the full control effect; potency is read from the fitted curve at half-maximal effect.
SMILES,Luciferase inh,HEK293 tox,GPT2 inhibitor,NPR1 antag,NIH3T3 tox
COC(=O)[C@@H]1Cc2c([nH]c3ccccc23)[C@H]2C[C@H](NCc3cccs3)C[C@@H](c3ccccc3)N21,i,?,-15%,-23%,25µM*
Cn1ncc2c(C(=O)NCC(F)F)cc(-c3ccc(Cl)cc3)nc21,.,45µM*,i,.,?
Cc1ccc(-c2noc(-c3nc(-c4ccccn4)no3)n2)cc1,18µM*,4%,i,-4%,i
O=C(NCc1ccccc1)c1cn(C2CN(C(=O)Nc3ccc4c(c3)OCCO4)C2)nn1,?,35µM*,i,-12%,?
Cc1cccc(C(=O)N2CC(c3noc(C4CCCN4C)n3)C2)c1 (stereo not drawn),i,-2%,1%,12%,1%
COc1ccccc1-c1ccc(CN2CCCCC2C(=O)NC2CCCCC2)cc1 (stereo not drawn),.,22µM*!,.,.,45µM*!
Cc1ccc(CCN2CCCCC23Cc2ccccc2CN([S+](C)(=O)[O-])C3)cc1 (stereo not drawn),.,79µM*,i,.,?
COc1ccc(CN2CC[C@H](c3nnc(-c4ccco4)o3)C2)cc1,i,-13%[172 µM],-1%[88.5 µM],-3%[70.6 µM],-18%[174 µM]
O=C1CCCCC(CNC(=O)c2ccccn2)N1 (stereo not drawn),i,-11%,5%,3%,i
CN(Cc1cnn(-c2ccc(F)cc2)c1)c1cc(C2CC(O)C2)ncn1 (stereo not drawn),i,28µM*,i,?,?
CCOC(=O)C1(Cc2ccc(F)cc2F)CCCN(S(=O)(=O)c2c(C)noc2C)C1 (stereo not drawn),i,40µM*,i,5%,?
COc1ccc(-c2cc(N3CCCC(NC(=O)c4ccc(C)cc4C)C3)n[nH]2)cc1 (stereo not drawn),16µM*,?,-10%,-16%,-18%
COCc1nc(-c2ccc(OC3CN(C(=O)c4cccc(OC)c4)C3)cc2)no1,i,?,i,?,?
CCN1c2cc(C(=O)Nc3ccc(C)c(F)c3)ccc2C(=O)N2CCCC21 (stereo not drawn),i,-18%,i,5%,-20%
COc1ccc(Cn2c3c(c(=O)n2Cc2ccccc2)CCN(C(C)=O)C3)cc1,i,i,-3%[88.5 µM],-1%[70.6 µM],?
O=C(CCC[C@H]1NC[C@@H]2C[C@H]1CN(Cc1ccccc1)C2)Nc1ccc2c(c1)OCCO2,45µM*,-13%,-10%,1%,-6%
CC1=C[C@@H](CN(C)C)[C@H](C(C)C)C[C@H]1Cc1nc2ncc(Cl)cc2[nH]1,i,79µM*,i,1%[70.6 µM],71µM*
COc1ccc(C(=O)N[C@H]2CO[C@H]3[C@@H]2OC[C@@H]3n2nnnc2Oc2ccc3c(c2)OCO3)cc1,i,?,-4%,?,-33%
O=C(c1ccccn1)N1CC2CC(C1)[C@H]1CCCC(=O)N1C2 (stereo partly drawn),i,5%,i,3%,i
O=C(NCc1ccccc1C(F)(F)F)C1CCCN(c2cnn(Cc3ccccc3)c(=O)c2)C1 (stereo not drawn),i,45µM*,i,-19%,?
Cc1ccc2nc(C3CCCN(Cc4cccs4)C3)[nH]c(=O)c2c1 (stereo not drawn),.,?,i,.,-22%
COc1ccc(-c2ccc3ncc(Nc4cccc(C(F)(F)F)c4)n3n2)cn1,i,45µM*,?,-30%[70.6 µM],?
CN(C)CCNC(=O)C[C@@H]1CCNC[C@@H]1Cc1cc(CN(C)Cc2ccccc2)on1,i,-3%[172 µM],3%[88.5 µM],0%[70.6 µM],-3%[174 µM]
CC(=O)Nc1ccc(CN2CCCC(N3CCN(c4ccccc4)CC3)C2)cc1 (stereo not drawn),i,3%,i,-6%,-2%
O=S(=O)(Cc1ccccc1)N1CCC(Oc2ccc(-c3noc(C4CC4)n3)cc2)C1 (stereo not drawn),i,40µM*,i,?,?
SMILES,Luciferase inh,HEK293 tox,GPT2 inhibitor,NPR1 antag,NIH3T3 tox
COCCNC(=O)c1nc2sccn2c1-c1cccc(C(F)(F)F)c1,.,4%,4%,.,-8%
COc1ccc(-c2c(C(=O)NC3CCCCCC3)nc3sccn23)cc1,.,45µM*,1%,.,-22%
Cc1nc2c(c(-c3ccc(O)cc3)n1)CN(Cc1ccccc1)CCC2,i,?,-5%,0%,?
COc1ccc(-c2nc(C3CC3)nc3c2CCN(C(=O)c2ccccc2OC)CC3)cc1,.,?,i,.,-38%
COc1cccc(NC(=O)c2ccnc(-c3nnc4ccc(N(C)C)nn34)c2)c1,i,?,4%[88.5 µM],-1%[70.6 µM],32µM*
CCN1c2cc(C(=O)Nc3cccc(C(=O)OC)c3)ccc2C(=O)N2CCCCCC21 (stereo not drawn),i,?,i,-26%,18µM*
COc1cccc(C(=O)N2CCCN(c3cc(-c4ccc(Cl)cc4)[nH]n3)CC2)c1,i,?,i,?,?
COc1ccc(F)cc1-c1cccc(COc2ccc3c(cnn3CC[S+](C)(=O)[O-])c2)c1,i,?,-20%,?,?
COc1ccc(-c2cc3c(=O)n(CCNC(=O)c4ccccn4)ccn3n2)cc1,7.9µM*,-27%,-19%,-11%,-27%
COc1ccc(-c2cc(C[C@@H]3CC[C@H](O)[C@@H](CNCc4cccc(Cl)c4)O3)no2)cc1,50µM*,28µM*,?,?,?
COc1ccc(Cn2c3c(c(=O)n2Cc2ccccc2)CCN(C(=O)CCc2cccnc2)C3)cc1,i,i,-18%,4%,6.3µM*
O=C(NCc1ccncc1)c1cc2n(n1)CC(c1ccc(Br)cc1)OC2 (stereo not drawn),i,?,i,?,-27%
O=c1n(-c2cccc(Cl)c2)nc2n1CCN(Cc1ccccc1)C2,.,?,3%,.,?
CC(C)c1cccc(NC(=O)CN2C(=O)C(c3ccccc3)=NC23CCCC3)c1,i,35µM*,2%,?,?
O=C(Nc1ccccn1)[C@@H]1C[C@@H](c2ccc(F)cc2)N(Cc2ccccc2)C1,i,?,-27%[88.5 µM],?,?
O=C(c1ccccc1F)N1CCC2(C1)C(=O)N(CCc1ccccc1)c1ccccc12 (stereo not drawn),i,40µM*,-8%,19%,?
COc1ccc(C(=O)NC2CCN(c3ccnc4ccnn34)C2)cc1 (stereo not drawn),.,50µM*,-1%[88.5 µM],.,?
COc1ccc(-c2noc([C@@H]3C[C@H](NCc4ccc(F)cc4)CN3C)n2)cc1,63µM*,100µM*,3%[88.5 µM],-6%[70.6 µM],?
Cc1cc(C)n(C2CCN(c3nccc(-c4ccccn4)n3)C2)n1 (stereo not drawn),45µM*,-26%,-19%,-14%,-24%
